Most compounds without a hit are left out; they make up all but 7.9% or so of the library.
HT1080NT lethal: kills 2HG-producing HT-1080-NT fibrosarcoma cells | 360,000 tested, 1.6% active | HT-1080-NT fibrosarcoma viability, CellTiter-Glo ATP luminescence, 48 h | Potency, µM (highest dose often 46.1 µM), for the others: at the highest dose activity, negative = less viability, usual class: cytotoxic;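 note: NT is the 2HG producing partner of a matched IDH1 knockdown line; 0% = DMSO-treated cells and -100% = media-only wells without cells; nearly all actives have a fitted effect of over 55% in size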
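Compounds were tested in concentration-response format on HT-1080-NT cells for 48 hours at 37 degrees C. Cell viability came from CellTiter-Glo luminescence; curves were classified by r2, response magnitude and activity.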
SW480 rereplic: inducers of DNA re-replication in SW480 colon cancer cells | SW480 DNA re-replication, Hoechst DNA content imaging, 48 h | Potency, µM (top dose mostly 46.1 µM), without a hit: top-dose re-replication activation, actives largely listed as activators | 340,000 tested, 1.8% active; note: % of control where 0% means no effect; nearly all actives have a fitted effect of over 55% in size
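DNA re-replication was detected as more nuclei of elevated Hoechst intensity after 48 hr exposure to compound (23 nL pinned per well of 250 cells).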
HT1080 IDH1KD tx: HT-1080 IDH1 knockdown cell toxicity (counter line). HT-1080 IDH1 knockdown viability, ATP luminescence, 48 h. Potency, µM (series often up to 46.1 µM), without a hit: at the top dose activity, negative = toxicity, hits mostly cytotoxic. 360,000 tested, 2% active. AID 686971;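 note: 0% = DMSO wells and -100% = cell-free medium wells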
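HT-1080-IDH1KD cells (IDH1 knocked down), 750/well in RPMI with 5% FBS, treated with compound 48 h at 37 degrees C. Viability by CellTiter-Glo luminescence, normalised to DMSO and no-cell wells; concentration-response curves classed.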
KB-3-1 tox: KB-3-1 parental cell cytotoxicity; AID 1347075; 400,000 tested, 1.4% active; KB-3-1 viability, CellTiter-Glo ATP luminescence, 72 h; Potency, µM (doses to about 46.1 µM), hits mostly cytotoxic; note: % is set by controls: 0 for no effect and ±100 for the full control effect; nearly all actives have a fitted effect of over 60% in size
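Here the drug-naive KB-3-1 line serves as comparator for MDR sub-line selectivity; cells received compound titrations, 72 h at 37 °C, then CellTiter-Glo readout.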
KB-V1 cytotox: kills drug-selected multidrug resistant KB-V1 cells; KB-V1 MDR cells viability, CellTiter-Glo, 72 h; Potency, µM (series often up to 46.1 µM), usual class: cytotoxic; 400,000 tested, 3.4% active; note: % is set by controls: 0 for no effect and ±100 for the full control effect; nearly all actives have a fitted effect of over 60% in size
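KB-V1 cells (P-gp-expressing MDR subline of KB-3-1) in phenol-red-free DMEM with 10% FBS were exposed to library compounds over a concentration series for 72 h at 37 degrees C. Viability read by CellTiter-Glo luminescence; concentration-effect curves fitted after normalization.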
MCF10A rerep: DNA re-replication induction in MCF 10a cells | MCF 10A DNA re-replication, Hoechst nuclear intensity, 48 h | Potency, µM (top dose mostly 46.1 µM), for inactives: at the highest dose activity, positive = re-replication, actives largely listed as activators | 350,000 tested, 2.9% active | AID 624296; note: % of control where 0% means no effect; nearly all actives have a fitted effect of over 50% in size
Starred values were filed as active, the others as inactive; i = inactive; ? = inconclusive; . = not tested or not shown; [ ] = dose if it differs, or a comment. Calls come from the whole dose curve; as a rule, active = well fitted curve in the direction sought with a large enough effect; inconclusive = small, poorly fitted or top-dose-only effect, or another doubt; inactive = no such curve, though single readings can be large; an effect the other way counts as inactive or inconclusive. Potency is the fitted concentration of half-maximal effect.

SMILES	HT1080NT lethal	SW480 rereplic	HT1080 IDH1KD tx	KB-3-1 tox	KB-V1 cytotox	MCF10A rerep
CCOC(=O)C1CCN(C(=O)CSc2n[nH]c(-c3ccccc3Cl)n2)CC1	.	.	.	i	i	.
CCC(=O)N1CCc2cc(S(=O)(=O)NCCC(=O)Nc3cc(C)ccc3OC)ccc21	.	.	.	i	i	.
COC(=O)/C=C/C(=O)Nc1cccc(C(F)(F)F)c1	-3%	?	-11%	i	i	23µM*
Cc1cc(Br)cn2c(Cc3ccsc3)c(-c3ccco3)nc12	16µM*	.	23µM*	i	i	.
O=c1c2ccccc2n(Cc2cccc(Cl)c2)c(=O)n1CCc1ccccc1	.	.	.	i	?	.
CCOc1ccccc1NC(=O)COC(=O)c1cn(CC)c2nc(C)ccc2c1=O	.	.	.	i	i	.
Cc1cc(C)cc(C(=O)N2CC(=O)Nc3ccc(Br)cc3C2c2ccccc2)c1 (stereo not given)	.	.	.	?	15µM*	.
COc1ccc(CN2C(=O)c3ccccc3C(/C=N\OCc3ccc(F)cc3)C2=O)cc1 (stereo not given)	-25%	-1%	?	?	16µM*	7%
Cc1cc(C)n(-c2nc3ccccc3nc2N2CCCC2)n1	14%	-10%	0%	i	13µM*	0%
COc1ccc(-n2nnnc2-c2ccccc2)cc1	5.6µM*	-5%	?	6.5µM*	9.2µM*	2%
O=C1c2ccccc2-c2cccc(NS(=O)(=O)c3ccc(C(F)(F)F)cc3)c21	-5%	19%	-6%	?	23µM*	4%
CC(OC(=O)C1=COCCO1)C(=O)NC1CCCC(C)C1C (stereo not given)	0%	.	-4%	i	i	.
COc1ccc(C2CC23N=C(c2ccccc2)OC3=O)cc1 (stereo not given)	-1%	5%	-4%	i	i	16µM*
O=S(=O)(Nc1cccc2[nH]ncc12)c1cccs1	0%	-12%	0%	i	i	-6%
O=C1C(=O)c2ccccc2C(O)=C1CCCCl	16µM*	-8%	?	?	?	?
CC(=O)Nc1cc(-c2ccc(N)cc2)cn2c(-c3cccc(C(F)(F)F)c3)cnc12	-3%	.	-17%	i	i	.
Cc1nn2c(N3CCCC3)c3c(nc2c1-c1ccccc1)CCC3	5%	18µM*	-2%	i	?	7%
O=[N+]([O-])c1ccc(-c2cn3ccccc3n2)cc1	-2%	-10%	1%	i	?	-1%
N#CC1CC(c2ccc([N+](=O)[O-])cc2)=NN1c1ccc([N+](=O)[O-])cc1 (stereo not given)	-4%	?	1%	i	?	6.5µM*
O=C(Nc1ncccc1O)c1ccc2c(c1)OCO2	-33%	-114%	-20%	?	i	2%
Cn1nc(C(=O)NNC(=O)COc2ccccc2)c2ccccc2c1=O	0%	0%	10%	i	i	5%
O=C(/C=C/c1ccco1)Nc1nnc(-c2ccco2)s1	-20%	?	-10%	?	?	5.8µM*
CCCOc1ccccc1C1CC(=O)Nc2cc3c(cc21)OCCO3 (stereo not given)	1.3µM*	?	1.5µM*	1.3µM*	2.6µM*	?
Cc1cc(=O)n2[nH]c(-c3ccccc3)cc2n1	-1%	-2%	0%	i	i	0%
O=C(Nc1ccc(Cc2ccncc2)cc1)c1ccc([N+](=O)[O-])o1	3.7µM*	5.2µM*	5.2µM*	?	i	3.7µM*
SMILES	HT1080NT lethal	SW480 rereplic	HT1080 IDH1KD tx	KB-3-1 tox	KB-V1 cytotox	MCF10A rerep
COc1cc(CNc2ccc3[nH]c(=O)[nH]c3c2)cc(Cl)c1OCc1ccccc1F	.	.	.	i	i	.
Cn1cc(C(=O)N/N=C/c2ccc3c(c2)OCO3)c2ccccc21	21µM*	?	12µM*	8.2µM*	?	?
CC1(C(=O)NS(=O)(=O)c2cccc(C#N)c2)CCN1C(=O)CCc1ccccc1 (stereo not given)	18%	.	?	i	i	.
CCOc1cc(C(=O)Nc2ccc(-c3nnc4n3CCCCC4)cc2)cc(OCC)c1OCC	.	.	.	i	i	.
Cc1cc(C)cc(Cn2cc(CN3CC(N4CCN(C)CC4)CS3(=O)=O)nn2)c1 (stereo not given)	10%	.	4%	i	i	.
CCOC(=O)/C(C#N)=C1/C=CN(c2ccccc2)C=N1	19%	-3%	21%	i	i	9%
CCN(CC)c1ccc(/C=N/NC(=S)NCc2ccccc2)cc1	7%	?	3%	i	i	21µM*
COc1cccc(-n2cc(C(=O)Oc3ccc(F)cc3)c3ccccc3c2=O)c1	.	.	.	i	i	.
Fc1ccc(C2=NN(c3ccccc3)C(c3ccco3)C2)cc1 (stereo not given)	-14%	6.5µM*	-13%	i	i	?
CC1(c2ccc(O)cc2)NC(=O)N(c2ccccc2)N1 (stereo not given)	5.8µM*	5%	10µM*	i	i	28%
CCCCCCNC(=O)O[C@H]1Cn2c(=O)ccc(=O)n2[C@@H]2CN(S(=O)(=O)c3ccc(C)cc3)C[C@]12O	16µM*	.	23µM*	16µM*	i	.
NC(CCc1ccccc1)c1csc(Nc2ccc(C(=O)NCCCO)cn2)n1 (stereo not given)	?	.	-1%	i	i	.
Cc1ccc(C(=O)NCC(=O)N(C)CC(=O)Nc2ccccc2Br)s1	4%	-4%	0%	i	21µM*	-2%
CC1=NN(C(=O)c2ccoc2C)C(O)(C(F)(F)F)C1 (stereo not given)	14%	-56%	3%	i	i	?
O=C(CC1C[C@H](C(=O)N2CCCCC2)[C@@]2(CCc3ccccc3)c3[nH]c4ccccc4c3CCN2C1=O)NCCc1ccccn1 (stereo not given in full)	9%	-54%[9.22 µM]	7%	?	12µM*	24%
Oc1c(Cl)cc(Cl)cc1/C=N/NC(=S)NC1CC2C=CC1C2 (stereo not given)	?	18µM*	21µM*	?	i	7.3µM*
CCC(C(=O)NC1CCCC1)n1c(-c2ccnc3ccccc23)nc2ccccc21 (stereo not given)	-11%	.	-17%	?	i	.
COC(=O)c1sc2nc(CSc3ccc(Br)cc3)[nH]c(=O)c2c1C	1%	-4%	0%	i	i	15µM*
O=S(=O)(Nc1cccc2c1ccc1cccn12)c1cccs1	7%	8%	9%	i	i	14µM*
CCOc1ccc(C(=O)c2ccncc2)cc1	-4%	-2%	-20%	i	i	-2%

Bioassay records (PubChem)
